Source: PubChem BioAssay (Pan Lab, Icahn School of Medicine at Mount Sinai)
Only a selection was taken, and hits are over-represented in it overall.
ROC1-CUL1 inh: inhibitors of human ROC1-CUL1 ubiquitin ligase activity. inhibition, % at 10 µM. hit rate 0.6% among 140,000. in vitro K48 di-Ub FRET, acceptor:donor ratio, 45 min; in the data active = inhibition above about 25%
* = called active by the depositor.

SMILES	ROC1-CUL1 inh
O=C(Nc1ccc2oc(-c3cccc4ccccc34)nc2c1)c1ccc([N+](=O)[O-])cc1[N+](=O)[O-]	8.4
Cc1nccn1-c1ccc(NC(=O)C2CCCN2C2CSCCSC2)cc1 (configuration not stated)	7.2
O=C(NC1CCCC1)N1CCN(c2cccc(Cl)c2)CC1	-9.5
Nc1cc(C(F)(F)F)ccc1Sc1ccccc1C(=O)O	6.9
Clc1ccc(-c2ccncn2)cc1Cl	6.9
COc1cc(NS(=O)(=O)c2ccc(NC(=O)c3ccc(COc4ccc5c(c4)CCC5)o3)cc2)ncn1	-1.1
CSCCNC(=O)C1CCN(c2nc(C)c3cc(C)c(C)cc3n2)CC1	-0.3
CCOc1ccc(/C=C2\C(=O)NC(=S)N(c3cccc(C)c3C)C2=O)cc1	-1.4
CC(C)OC(=O)c1cccc(NC(=O)Cn2nnc3sc4c(c3c2=O)CCCC4)c1	4.6
C=CCN1C(=O)S/C(=C\c2ccc(-c3ccc(Br)cc3)o2)C1=O	-6.8
CC(=O)C1C(=O)Oc2cc(-c3ccccc3)n(-c3ccccc3)c(=O)c2C1=O (configuration not stated)	-4.2
CC1C(=NC(=O)CSc2nnc(Cc3ccccc3)o2)C(=O)N(c2ccccc2)N1C (configuration not stated)	-1.1
O=[N+]([O-])c1ccc(N=Cc2cc3c(cc2[N+](=O)[O-])OCO3)c(Br)c1	7.4
O=c1[nH]c(=S)[nH]nc1-c1cccs1	12.7
CC1=NC2=NC(=O)/C(=C/c3ccc(Br)cc3)N2C(=O)C1	79.2*
Cc1ccc(NCc2nc3ccccc3n2CCOc2ccc(C)cc2)cc1	-4.0
O=C(OCCN1CCCCC1)c1ccccc1I	3.0
CN(C)c1ccc(CC2C(=O)c3ccccc3C2=O)cc1	2.0
O=C1CCCN1CCCC(=O)N1CCCC(CCc2ccc(F)cc2F)C1 (configuration not stated)	-13.5
CC1(C)CNC(=O)C=C(c2ccccc2)C1	-1.0
C=CCNC(=O)C1CC1(c1ccccc1C)c1ccccc1C (configuration not stated)	-0.9
COc1cc(/C=C2/C(=O)N(c3ccccc3)N=C2C)ccc1OCc1ccc(F)cc1	10.2
Cc1ccc(C2CC(c3ccccc3)=Nc3nc(NS(=O)(=O)c4ccc(C)cc4)nn32)cc1 (configuration not stated)	13.5
CC(C)c1ccc2c(c1)[C@@H]1C=CC[C@@H]1[C@H](c1ccc(S(=O)(=O)N3CCOCC3)cc1)N2	31.2*
O=S(=O)(CC1CC1)c1ncc(CN2CCCO2)n1CC1CCCO1 (configuration not stated)	0.2
SMILES	ROC1-CUL1 inh
O=C1NN(c2cccc(Cl)c2)C(=O)/C1=C\c1cc(Br)ccc1O	3.2
CCC(C)c1cc(Cc2cc(C(C)CC)cc(C(=O)O)c2O)c(O)c(C(=O)O)c1 (configuration not stated)	80.2*
Cc1occc1C(=O)N1CCC(N2CCCC(C(=O)NC3CC3)C2)CC1 (configuration not stated)	25.0*
COc1ccccc1C(=O)Nc1cccc(N2CCC(NC(C)c3cnn(-c4ccccc4)c3)CC2)c1 (configuration not stated)	-0.1
CCN(CC)c1ccc(/C=C2\C(=O)NC(=O)N(c3ccc(Br)c(C)c3)C2=O)cc1	-39.8
Cc1ccccc1COc1ccc(Cl)cc1/C=C1\C(=O)NN(c2ccccc2)C1=O	8.8
N#C/C(=C\c1ccco1)C(=O)c1cccs1	57.2*
O=C1NN(c2ccccc2)C(=O)/C1=C/c1ccc(OCc2ccccc2)cc1	-12.7
c1nc2cscc2c2cscc12	-4.7
O=C(CSc1nnc(Cc2ccccc2)o1)Nc1ccc(Cl)c(Cl)c1	91.8*
CC(=O)C1C(=O)Oc2c(ccc3ccccc23)C1=O (configuration not stated)	39.9*
COc1ccccc1C1C2=C(N=c3s/c(=C/c4cccc(OCC(=O)O)c4)c(=O)n31)c1ccccc1CC2 (configuration not stated)	30.3*
Cc1ccc(S(=O)(=O)Nc2cc(SCC(=O)O)c(O)c3ccccc23)c(C)c1	4.1
COc1ccc(CC(=O)N2CCOc3ccc(CN4CCN(Cc5ccccn5)CC4)cc3C2)cc1	9.6
Cc1ccc2c(c1)nnn2CNc1cccc2ccccc12	-11.0
CCOC(=O)C1C(C)=NC(=O)NC1c1ccc(OC)c(CN2CCOCC2)c1 (configuration not stated)	-5.7
Cc1sc(NC(=O)/C=C/c2ccco2)c(C(N)=O)c1C	5.9
COc1cc(/C=C2\C(=O)NC(=S)N(c3ccccc3F)C2=O)c(Br)cc1O	10.6
N#CC1C(=N)S/C(=C/c2ccco2)C1=N (configuration not stated)	23.9
O=C(COC(=O)c1ccc2c(c1)C(=O)N(c1ccc(O)cc1)C2=O)c1ccccc1	-4.7
Clc1nc(Cl)nc(NC23CC4CC(CC(C4)C2)C3)n1	-2.1
C1=C(CCNCc2ccccn2)CCCC1	5.5
CC(C)c1n[nH]c2c1CN(C1CCN(Cc3cccnc3)CC1)CC2	-0.7
Cc1ccc(NC(=O)c2ccc3c(c2)C(=O)N(CC(C)C)C3=O)c(C(=O)O)c1	12.5
CC(=O)c1ccc(NC(=O)CSc2nc3ccc(NC(=O)c4cccc5ccccc45)cc3s2)cc1	-7.3
SMILES	ROC1-CUL1 inh
O=C(NC1(C(Cl)(Cl)Cl)Oc2cc(Cl)c(Cl)cc2O1)Sc1ccccc1	49.4*
CN(Cc1nccs1)C(=O)CC1(c2ccc(-c3ccccc3)cc2)CC(=O)N(C)C1=O (configuration not stated)	17.3
CCCc1ccc(-c2c3c(c(-c4ccccc4)n2-c2ccccc2)C(=O)c2ccccc2C3=O)cc1	-6.8
CCN1CC=C2C(C#N)C(=N)C(C#N)(C#N)C(c3cc(OC)c(OC)c(OC)c3)C2C1 (configuration not stated)	-1.3
Nc1cc(N2CCCCC2)ccn1	3.7
CN1CCN(C(=O)CCC2CCCN(Cc3cccc4cnccc34)C2)CC1 (configuration not stated)	7.2
Oc1ccc2c(c1)c(-c1ccccc1)nn2-c1ccccc1	-2.4
CNc1nc(C(C)C)nnc1-c1ccc(Cl)cc1	-4.8
CC1Cc2ccccc2N1C(=O)c1ccc(F)cc1Cl (configuration not stated)	7.6
COc1ccc2[nH]c3c(c2c1)CN(C(=O)CCn1nnnc1CN1CCOCC1)CC3	-12.1
CCN1C(=O)C(=Cc2cccc(OC)c2OCc2ccc(Cl)cc2)C(=O)N(CC)C1=S	3.6
O=C1SC(SCc2ccccc2Cl)=N/C1=C\c1ccc(C(=O)O)cc1	54.2*
CC(=O)NC1=NC(=O)/C(=C/c2cc(C)n(-c3cccc(C(=O)O)c3)c2C)S1	50.3*
CC(C)CN1C(=O)C(Cc2ccc(-c3cccc(C(=O)O)c3)o2)=NC1=S	28.2*
Fc1ccc(-c2nnc(-c3ccccc3F)o2)cc1	-11.9
O=C1C(=O)C(C(=O)/C=C/c2cccc(Cl)c2)C=C(Br)C=C1Br (configuration not stated)	87.0*
CC(C)(CC(=O)Nc1scc(-c2cccs2)c1C(=O)O)CC(=O)Nc1scc(-c2cccs2)c1C(=O)O	-2.9
